± gives the standard deviation. In all, about 8,200 sequences were measured (“pre-steady-state target cleavage rate”: median about 0.024, highest 2% from about 1.3 on). Many of the other results were omitted from the sample, so the highest values are more common in it than they were.
Test system: MIWI (PIWIL1) piRISC loaded with L1MC piRNA (30 nt)
Assay: pre-steady-state target cleavage rate (min^-1); MIWI and MILI are mouse PIWI proteins and EfPiwi is from a freshwater sponge; tags in brackets are library labels; higher = faster piRNA-guided slicing of the target
Conditions: guide: L1MC piRNA 5'p-UAACUAAAUACUAUGCAAGCUGUAGGUCCU
Method in brief: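 With or without 500 nM GTSF1 partner protein, 1 nM active affinity-purified piRISC carrying one synthetic guide was mixed with 0.1 nM transcribed, DNA-blocked target RNA library in HEPES–potassium acetate buffer at 33 °C for 0–8 or 0–960 min. Uncleaved targets were sequenced and normalised to depth and to weakly complementary targets, three trials were pooled, and k3 was capped at 0.0001 min^-1. The pre-steady-state cleavage rate came from a burst-and-steady-state fit.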

[1] = auxiliary factor: 500 nM mouse GTSF1
[2] = auxiliary factor: none (no GTSF1)

Sequence	pre-steady-state target cleavage rate [1]	pre-steady-state target cleavage rate [2]
UCGACCAACAGCUUCCAUAGUAUUUAGUUA	0.0723 ± 0.016	0.0035 ± 0.0011
UCGACCUACAGCUUAGCAUAGUAUUUAGUUA	1.59 ± 0.058	0.0251 ± 0.0054
UCCUCCUACGCUUGCAUAGUAUUUAGUUA	1.24 ± 0.045	0.0478 ± 0.0094
UCCUGGAUGUCCUUGCAGAGUAUUUAGUUA	–	0.00314 ± 0.002
AGGACGUACAGCUUGCAAAGUAUUUAGUUA	1.11 ± 0.057	0.0396 ± 0.0083
AGGACCUACAGCUUGCAUUCUAUUUAGUAA	0.262 ± 0.057	0.00441 ± 0.0024
AGGACCUACAGCUGUGCAUAGUAUUUAGUUA	1.29 ± 0.063	0.0583 ± 0.012
UCCUGGAUGAGCUUGAAUAGUAUUUAGUUA	0.944 ± 0.045	0.0233 ± 0.007
UCGACCUACAGCUUGAUAGUAUUUAGUUA	1.08 ± 0.067	0.00731 ± 0.0024
UGGACCUACAGUUGCAUAGUAUUUAGUUA	1.06 ± 0.094	0.00944 ± 0.0032
UCCACCUACAGCUUGCUUAGUAUUUAGUUA	1.16 ± 0.05	0.0305 ± 0.0053
UGGACCUACAGCUUGCAUACUAUUUUCAAA	0.0881 ± 0.021	–
UCCACCUACAGCUUGCGAUAGUAUUUAGUUA	0.0565 ± 0.018	–
AGGACCUACAGCAUGCAUAGUAUUUACAAA	0.526 ± 0.066	0.00349 ± 0.0032
UCCUGGUACAGCUUGCAAAGUAUUAAGUUA	0.35 ± 0.049	0.0147 ± 0.0043
UGGAUCCUACAGCUUGCAUAGUAUUUAGUUA	1.37 ± 0.071	0.0869 ± 0.014
UCCACCUACAGCUCUGCAUAGUAUUUAGUUA	0.862 ± 0.063	0.0214 ± 0.0048
AGGACCUAGAGCUUGCAUAGUAUUUUCAAA	0.0396 ± 0.013	–
AGGACCUACAGCGUUGCAUAGUAUUUAGUUA	1.21 ± 0.086	0.0748 ± 0.015
UCCUGCUACAGCUUGCUUAGAAUUUAGUUA	0.247 ± 0.026	0.00845 ± 0.0029

Sequence	pre-steady-state target cleavage rate [1]	pre-steady-state target cleavage rate [2]
UCCUGGAACAGCUUGCAUUGUAAUUAGUUA	0.375 ± 0.032	0.018 ± 0.006
UCCUGGUACAGCUUGCAUAGUUUUUAGUAA	0.177 ± 0.037	0.0195 ± 0.0054
UCCUGGAUGUCCUUGCUUAGUAUUUAGUAA	0.00726 ± 0.004	–
UCCUCGUUCAGCUUGCAUAGUAUUUAGUUA	1.4 ± 0.041	0.0653 ± 0.014
AGGACCAACAGCUUCCAUAGUAUUUAGUUA	0.0962 ± 0.019	0.00538 ± 0.0017
UCCUGGUUGUGCUUGCAUAGUAUUUAGUUA	0.584 ± 0.032	0.0455 ± 0.0097
UGGACCUACAUGCUUGCAUAGUAUUUAGUUA	0.925 ± 0.054	0.0601 ± 0.013
UCGAGCUUCAGCUUGCAUAGUAUUUAGUUA	1.12 ± 0.046	0.0555 ± 0.0099
AGGACCUACAGCCUUGCAUAGUAUUUAGUUA	1.23 ± 0.069	0.0878 ± 0.019
UCCUGGAUGUGCUUGCAUAGUGAUUUAGUUA	0.00393 ± 0.0038	–
UCCUGCAACAGCAUGCAUAGUAUUUAGUUA	1.36 ± 0.087	0.0331 ± 0.0088
UGGUGGUACAGCUUGCAUAGUAUUUAGUUA	1.3 ± 0.046	0.0711 ± 0.012
UGGACCACAGCUUGCAUAGUAUUUAGUUA	1.47 ± 0.083	0.0744 ± 0.015
UGGACUACAGCUUGCAUAGUAUUUAGUUA	1.34 ± 0.053	0.0823 ± 0.013
AGGACCUACAGCUUGCAUAGUAUAUUAGUUA	1.18 ± 0.097	0.0609 ± 0.015
UGCACCUACAGCUAGCAUAGUAUUUAGUUA	1.22 ± 0.097	0.0194 ± 0.0043
AGGACCUACAUGCUUGCAUAGUAUUUAGUUA	0.767 ± 0.056	0.0684 ± 0.013
AGCACCAACAGCUUGCAUAGUAUUUAGUUA	1.03 ± 0.058	0.0664 ± 0.011
AGGACCUACAGCUUGCAAAGUAUUUAGUUA	1.26 ± 0.053	0.0478 ± 0.0089
AGGACCUACAGCUUGCGUAGUAUUUAGUUA	1.24 ± 0.077	0.075 ± 0.013

Sequence	pre-steady-state target cleavage rate [1]	pre-steady-state target cleavage rate [2]
UGGACCUGACAGCUUGCAUAGUAUUUAGUUA	1.56 ± 0.12	0.0824 ± 0.017
UCCUCCUACAGCCUGCAUAGUAUUUAGUUA	1.18 ± 0.038	0.056 ± 0.0094
UGGACCUACAGCGUUGCAUAGUAUUUAGUUA	1.33 ± 0.11	0.0647 ± 0.013
UGGACCUACUGCAUGCAUAGUAUUUAGUUA	1.27 ± 0.08	0.0325 ± 0.0061
UCCACCUCAGCUUGCAUAGUAUUUAGUUA	0.878 ± 0.07	0.0436 ± 0.0088
UCGACCUACACCUUGCAUAGAAUUUAGUUA	0.395 ± 0.07	0.0128 ± 0.0024
UCCUGGUACAGGUUGCAUAGUAUUUACUUA	0.125 ± 0.035	0.00733 ± 0.003
UCGACCUACAGCAAGCAUAGUAUUUAGUUA	1.4 ± 0.083	0.00748 ± 0.0028
UCCUGGUUACAGCUUGCAUAGUAUUUAGUUA	1.01 ± 0.048	0.0561 ± 0.011
UCGACCUACAGCUUGCAGAGUAUUUAGUUA	1.05 ± 0.066	0.0315 ± 0.0073
UCGACGAUCAGCUUGCAUAGUAUUUAGAAA	0.494 ± 0.05	0.0104 ± 0.0033
AGGACCUUCAGCUUGCAAAGUAUUUAGUUA	1.3 ± 0.051	0.0464 ± 0.0089
AGGCCCUACAGCUUGCAUAGUAUUUAGUUA	1.15 ± 0.058	0.115 ± 0.018
UGGUCCUUCAGCUUGCAUAGUAUUUAGUUA	1.22 ± 0.059	0.0643 ± 0.011
UGGACCUACAGGUUGCAUAGUAUAUAGUUA	0.549 ± 0.056	0.0198 ± 0.0053
UCGAACUACAGCUUGCAUAGUAUUUAGUUA	1.39 ± 0.049	0.0698 ± 0.011
UCGACCUACAGCUUGCAUGGUAUUUAGUUA	1.73 ± 0.084	0.0512 ± 0.011
UGGAGCUACAGCUUCCAUAGUAUUUAGUUA	0.275 ± 0.047	0.00584 ± 0.0013
UGGACCUACAGCUUGCUUAGUAUUUAGUUA	1.56 ± 0.094	0.0426 ± 0.011
UCCACGUACAGCUUGCAUAGAAUUUAGUUA	0.412 ± 0.022	0.0297 ± 0.0084

Source: the supplement of paper PMC10338343
